According to PubChem BioAssay AID1209 (Sanford-Burnham Center for Chemical Genomics, 2008):
Hit rate of the full screen: of about 190,000 compounds, about 810 (0.43%) were called active. No stated cut-off is given here; in the data, active means inhibition above about 50%; inactive means the rest. This excerpt belongs to a sample that is enriched for actives.

Molecular target: Mannose-6-phosphate isomerase (Homo sapiens) (UniProt P34949)
Test: inhibitors of human PMI, primary screen, biochemical, fluorescence intensity, coupled assay (AID 1209);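 further: plate controls were DMSO vehicle for no effect and wells lacking substrate for full effect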
Conditions: purified PMI enzyme, at 20 µM, active compounds read high

Mannose-6-phosphate isomerase (Homo sapiens), sequence (P34949 whole entry, looked up): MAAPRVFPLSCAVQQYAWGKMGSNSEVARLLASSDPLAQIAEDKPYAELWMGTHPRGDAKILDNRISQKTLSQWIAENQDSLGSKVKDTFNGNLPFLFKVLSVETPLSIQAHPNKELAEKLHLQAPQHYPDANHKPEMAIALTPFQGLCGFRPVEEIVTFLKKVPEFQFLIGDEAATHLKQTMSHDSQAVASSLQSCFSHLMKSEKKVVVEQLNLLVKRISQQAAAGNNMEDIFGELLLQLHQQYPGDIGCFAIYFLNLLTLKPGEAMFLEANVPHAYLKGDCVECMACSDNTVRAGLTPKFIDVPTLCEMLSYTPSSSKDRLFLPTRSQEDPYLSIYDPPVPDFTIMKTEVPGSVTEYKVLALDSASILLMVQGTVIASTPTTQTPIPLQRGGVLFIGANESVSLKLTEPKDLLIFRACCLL

inhibition, active:
CCN(CC)CCN(C(=O)c1cccc([N+](=O)[O-])c1)c1nc2ccc(OC)cc2s1 56.7%
CCOC(=O)c1cc(-c2ccccc2)sc1NC(=O)c1ccc(OC)cc1 68.2%
COc1cc(NC(c2ccccc2)c2ccccc2)cc(OC)c1OC 62.4%
COc1ccccc1NS(=O)(=O)c1cc(N)ccc1N1CCCCC1 67.5%
Oc1cccc(/C=N/NC(=S)NCCN2CCOCC2)c1O 66.9%
Cc1ccc(NCc2ccc(O)c3ncccc23)cc1C 55.8%
Cc1ccc(NC(=O)CSc2nnc(C)c(=O)n2N)c(C)c1 76.6%
CCOC(=O)c1sc(N)c(C(N)=O)c1C 64.3%
O=[N+]([O-])c1ccccc1NC(=S)N/N=C/c1ccc(O)c(O)c1 54.1%
COc1ccc2sc(C)[n+](C)c2c1 84.3%
Oc1c(C=Nc2cccc3nsnc23)ccc2ccccc12 70.7%

inhibition, inactive:
CCOc1cccc(OCCOCCOc2ccccc2C(C)=O)c1 4.1%
O=C1CCC([N+](=O)[O-])C(c2cccc(Cl)c2Cl)N1 (stereo not drawn) -4.8%
Cc1cc(N2CCOCC2)nc2ccc(NC(=S)N3CCN(c4ccccc4)CC3)cc12 22.5%
CN(C)C(=S)Nn1c(-c2ccccc2)nc2ccccc2c1=O 4.8%
COc1cccc(S(=O)(=O)N2CCOCC2)c1 1.2%
C=CCn1c(SC/C=C/c2ccccc2)nnc1-c1sc(N)nc1C 13.7%
CC(=O)Nc1nc(SCc2ccc(Cl)cc2Cl)n[nH]1 2%
O=C(O)Cc1c(C(=O)O)nnn1-c1cccc(C(F)(F)F)c1 -2.9%
CCN1C(=O)C2(C(C#N)=C(N)Oc3cc(C)oc(=O)c32)c2ccccc21 (stereo not drawn) 5.6%
Cc1cccc(NC(=O)c2ccc(NCC3CCCO3)c([N+](=O)[O-])c2)c1 (stereo not drawn) 2%
O=C(Nc1cc(S(=O)(=O)N2CCOCC2)ccc1O)c1ccc2c(c1)S(=O)(=O)c1ccccc1C2=O 46.3%
COc1ccc(-c2c(C)n([O-])c3c([n+]2=O)CCC3)cc1OC 8%
Cc1ccc(-c2nc(N)sc2-c2ccc(C)cc2)cc1 13.3%
COC(=O)c1ccc(Sc2ccc(Cl)cc2)c(N)c1 9.3%
Brc1ccc(N=Cc2ccccn2)cc1 -9.1%
Cc1ccc(C(=O)Nc2ccc(Cl)cc2C)c(Cl)c1 -5.9%
CCn1c(C)nc2cc(C(=O)OC(C(F)(F)C(F)F)C(F)(F)C(F)F)ccc21 18.2%
Cc1ccc(NC(=O)NC(=O)N(C(C)C)S(C)(=O)=O)nc1 -7.9%
COc1ccc(N(CC(=O)N/N=C/c2ccc(-c3ccc([N+](=O)[O-])cc3)o2)S(=O)(=O)c2ccc(C)cc2)cc1 -2.3%
COc1cc2c(C#N)c(N3CCN(C)CC3)nc(N)c2c(N)n1 42.5%
CC(=O)c1ccc(NC(=S)N2CCN(c3cccc(Cl)c3)CC2)cc1 -6.5%
COc1ccc(NS(=O)(=O)c2ccc(OCC(=O)N3CCOCC3)cc2)cc1 10.6%
COc1ccc(/C=N/NC(=O)c2nc(-c3ccccc3)n(-c3ccccc3)n2)cc1 17%
CCOC(=O)c1cc2sccc2n1CC(=O)Nc1ccc(OC)cc1OC 16%
N#Cc1c(N2CCCC2)nc(N)c2c(N)nc(N3CCCC3)cc12 6.9%
CCCCCNC(=O)c1ccc2c(=O)[nH]c3c(C(=O)NCC4CCCO4)sc(=S)n3c2c1 (stereo not drawn) 10.4%
Cc1ccccc1OCC(=O)N(Cc1ccc(N(C)C)cc1)C1CCS(=O)(=O)C1 (stereo not drawn) 3.1%
Cc1cc(=O)n2ccsc2n1 7.1%
NC(=O)C1=C[C@H](c2coc3ccccc3c2=O)C[C@H](OCc2ccc(CO)cc2)O1 -2.4%
Cc1ccc(S(=O)(=O)c2ccc(C)cc2)cc1 -0.6%
O=S(=O)(c1ccc(Cl)cc1)c1cnc2ccccc2n1 -6.4%
Cc1cc2ccccc2n1CCNC(=O)c1ccccc1 -10.2%
O=C(c1ccco1)N1CCN(c2nc(-c3ccc(F)cc3)cs2)CC1 5.4%
COc1ccc(CC(=O)OCC(=O)Nc2cccnc2Cl)cc1OC -1.9%
Cc1ccc(C(=O)c2c(NC(=O)c3ccccc3C)sc(C)c2C)cc1 12.9%
CCOC(=O)N1CCC(NC(=O)CCC(=O)N2CC(C)Oc3ccc(Cl)cc32)CC1 (stereo not drawn) 19.2%
O=C1N=C(N2CCCCC2)SC1=C1CCCC1 1.2%
COc1cccc(NC(=O)C2CC(=O)N(C)C(=Nc3cccc(F)c3)S2)c1 (stereo not drawn) 15.4%
CNC(=S)Nc1ccc2nc(C)c(C)nc2c1 2.5%
COc1ccccc1-n1c(-c2ccc(NS(C)(=O)=O)cc2)n[nH]c1=S -0.6%
Oc1ccc(/C=N/Nc2ccc(C(F)(F)F)cn2)cc1 -2.8%
CCOC(=O)COc1ccc(S(=O)(=O)NCC2CCCO2)cc1 (stereo not drawn) -1.8%
O=C(CCCOc1ccccc1)N1CCN(c2ccccn2)CC1 0.9%
CC1CC(C)(C)NC(=S)N1CCCC(=O)N1CCN(c2ccccc2F)CC1 (stereo not drawn) -3.8%
O=[N+]([O-])c1cccc(-c2nc3ccc([N+](=O)[O-])cc3[nH]2)c1 -13.7%
Cn1c(=O)c2c(ncn2CC(=O)Nc2cccc(S(=O)(=O)Nc3ccccc3F)c2)n(C)c1=O 25.8%
CC[C@H](C)[C@@H](NC(=O)O[C@@H]1C(=O)c2cc(OC)ccc2O[C@H]1c1ccc(OC)c(Br)c1)C(=O)OC 11%
